The results in this text go back to PubChem BioAssay (NCATS).

A short description of assay [1]: Cytotoxicity counterscreen for inhibitors of SARS-CoV-2 cell entry (AID 1645845). Further: nearly all actives have a fitted effect of over 50% in size. In outline:
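Expi293F/hACE2 cells seeded overnight; cpd pin-transferred in DMSO, 1 h preincubation, + media, 48 h 37 C 5% CO2; ATPLite 1step luminescence; normalized to cells and no cells.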
On the technique in general: A counterscreen serves to expose hits that act by an unwanted route or on another target.

A short description of assay [2]: Primary qHTS to identify inhibitors of SARS-CoV-2 cell entry (AID 1645846). Further: nearly all actives have a fitted effect of over 45% in size. Particulars: activity change, negative = inhibition: at 57.1 µM (top of the series) unless noted. The essentials: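 HEK293 cells stably expressing human ACE2, pre-treated 1 h with compound, then infected with MLV particles pseudotyped with Wuhan-Hu-1 spike (C-terminal 19-aa truncation). Luciferase luminescence after 48 h at 37 °C, normalised to spike PP and bald PP.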
In general terms: qHTS replaces the single test concentration by a dilution series.

Values joined by “and” are separate entries in the source; they are usually repeats but may differ in a detail not shown here. Identical values can stand only once. Records with an inconclusive call do not appear. Active and inactive are the calls of the source. The call rests on the fitted dose curve.
Potency means the concentration at half of the fitted maximal effect.

Regarding `CC1(C)[C@@H]2CC[C@@]1(C)C(=O)C2`, the Potency entry in assay [1] and in assay [2] was “inactive” each time.

With `CCC(C(=O)OCCN1CCOC(c2ccccc2)C1C)c1ccccc1` (centres undefined), the Potency result in assay [1] is “inactive”. The activity change, negative = inhibition in assay [2] was -21.8%.

For `N#Cc1cc(NC(=O)C(=O)O)c(Cl)c(NC(=O)C(=O)O)c1`, in assay [1], the Potency entry was “inactive”. Moreover, in assay [2], the activity change, negative = inhibition came to 1.2%.

Turning to `CCNC(=O)NCCCOc1cccc(CN2CCCCC2)c1`, the Potency entry in assay [1] and in assay [2] was “inactive” in each case.

As to `CCN1C(=O)c2ccccc2C1Nc1ccc(OCCN2CCCCC2)cc1` (centres undefined), the Potency entry in assay [1] was “inactive”. Besides, the activity change, negative = inhibition in assay [2] was 0.117%.

As for `CC1(C)O[C@@H]2C[C@H]3[C@@H]4C[C@H](F)C5=CC(=O)C=C[C@]5(C)[C@H]4[C@@H](O)C[C@]3(C)[C@]2(C(=O)CO)O1`, in assay [1], the Potency entry was “inactive”. In assay [2], the activity change, negative = inhibition is 12.8% and -23.3%.

As for `Nc1ccn([C@H]2CC[C@@H](CO)O2)c(=O)n1`, the Potency result in assay [1] and in assay [2] was “inactive” throughout.

For the compound `Cc1ccc(O)cc1`, the Potency entry in assay [1] is “inactive”. Besides, the activity change, negative = inhibition in assay [2] is -24.6%.

Consider `O=c1[nH]cnc2c1ncn2[C@@H]1O[C@H](CO)[C@@H](O)[C@H]1O`, for which the Potency result in assay [1] and in assay [2] was “inactive” throughout.

Consider `COc1cc(NS(=O)(=O)c2ccc(N)cc2)ncn1`, for which the Potency result in assay [1] and in assay [2] was “inactive” throughout.

As for `CCCCCOc1ccc(C2SC(=O)NC2=O)cc1OCC` (centres undefined), the Potency entry in assay [1] was “inactive”. Moreover, in assay [2], the activity change, negative = inhibition is -11.6%.

As to `COc1ccc(CN(CCN(C)C)c2ccccn2)cc1`, the Potency result in assay [1] is “inactive”. Besides, the activity change, negative = inhibition in assay [2] is -6.08%.

On to `NS(=O)(=O)c1cc2c(cc1Cl)NCNS2(=O)=O`, for which the Potency entry in assay [1] and in assay [2] was “inactive” each time.

For the compound `CCCc1nc(C)c2c(=O)[nH]c(-c3cc(S(=O)(=O)N4CCN(CC)CC4)ccc3OCC)nn12`, the Potency entry in assay [1] was “inactive”. The activity change, negative = inhibition in assay [2] is -31% and -14%.

Take `Cc1c(-c2ccccc2)oc2c(C(=O)OCCN3CCCCC3)cccc2c1=O`: in assay [1], the Potency result is “inactive”. In assay [2], the activity change, negative = inhibition was -5.61%.

Regarding `C[C@]1(Cn2ccnn2)[C@H](C(=O)O)N2C(=O)C[C@H]2S1(=O)=O`, the Potency result in assay [1] is “inactive”. Also, the activity change, negative = inhibition in assay [2] was 1.05%.

With `NS(=O)(=O)c1cc2c(cc1Cl)NC(CSCc1ccccc1)=NS2(=O)=O`, in assay [1], the Potency result was “inactive”. The activity change, negative = inhibition in assay [2] is -3.7%.

In the case of `C#CC1(O)CC[C@H]2[C@@H]3CCC4=CCCC[C@@H]4[C@H]3CC[C@@]21C` (some centres undefined), the Potency entry in assay [1] and in assay [2] was “inactive” in each case.

In the case of `CC(C)(Oc1ccc(CCNC(=O)c2ccc(Cl)cc2)cc1)C(=O)O`, the Potency entry in assay [1] and in assay [2] was “inactive” each time.

As to `CCCCOc1ccc(OCCCN2CCOCC2)cc1`, the Potency result in assay [1] and in assay [2] was “inactive” each time.

Take `O=C(OCC(O)CO)c1ccccc1Nc1ccnc2cc(Cl)ccc12` (centres undefined): the Potency result in assay [1] is “inactive”. Besides, the activity change, negative = inhibition in assay [2] was -18.4%.

`CCc1oc2ccccc2c1C(=O)c1cc(Br)c(O)c(Br)c1`: the Potency result in assay [1] was “inactive”. For the same compound, in assay [2], the activity change, negative = inhibition was -14%.

Turning to `COc1ccc2cc1Oc1ccc(cc1)C[C@H]1c3c(cc4c(c3Oc3cc5c(cc3OC)CCN(C)[C@@H]5C2)OCO4)CCN1C`, the Potency was 14.1 µM (active) in assay [1] and 7.94 µM (active) in assay [2].

Regarding `CC(=O)Oc1c(C)c(C)c2c(c1C)CC[C@@](C)(CCC[C@H](C)CCC[C@H](C)CCCC(C)C)O2`, the Potency result in assay [1] and in assay [2] was “inactive” each time.

For `CC(C)(C)C(=O)OCOC(=O)[C@@H]1N2C(=O)[C@@H](NC(=O)[C@H](N)c3ccccc3)[C@H]2SC1(C)C`, the Potency result in assay [1] was “inactive”. In assay [2], the activity change, negative = inhibition is -12.4%.

On to `NC(=O)C1(N2CCCCC2)CCN(CCCC(=O)c2ccc(F)cc2)CC1`, for which the Potency entry in assay [1] was “inactive”. The activity change, negative = inhibition in assay [2] was 3.21%.

Turning to `CCCc1ncc(C[n+]2ccccc2C)c(N)n1`, the Potency entry in assay [1] was “inactive”. In assay [2], the activity change, negative = inhibition is 0.0229%.

As to `CCCC(=O)OC[C@@H](OC(=O)CCC)[C@@H](OC(=O)CCC)[C@H](Cn1c2nc(=O)[nH]c(=O)c-2nc2cc(C)c(C)cc21)OC(=O)CCC`, the Potency result in assay [1] was “inactive”. Moreover, the activity change, negative = inhibition in assay [2] was -16.8%.

Regarding `NC(N)=N/N=C/c1c(Cl)cccc1Cl`, the Potency entry in assay [1] is “inactive”. In addition, the activity change, negative = inhibition in assay [2] was -25.8%.

On to `CC(=O)CCC(=O)O`, for which the Potency entry in assay [1] and in assay [2] was “inactive” each time.

`CN1CCC(=C2c3ccccc3CC(=O)c3sccc32)CC1`: the Potency result in assay [1] is “inactive”. Moreover, the activity change, negative = inhibition in assay [2] is -26%.

`CC(=C(CCOC(=O)C(C)C)SSC(CCOC(=O)C(C)C)=C(C)N(C=O)Cc1cnc(C)nc1N)N(C=O)Cc1cnc(C)nc1N`: the Potency result in assay [1] and in assay [2] was “inactive” in each case.

Turning to `OC(CCCN1CCCCC1)(c1ccccc1)c1ccccc1`, the Potency result in assay [1] is “inactive”. In assay [2], the activity change, negative = inhibition was -24.7%.

In the case of `c1ccc(CNCCNCc2ccccc2)cc1`, the Potency entry in assay [1] is “inactive”. In addition, in assay [2], the activity change, negative = inhibition was -30.1%.

For `CN1[C@@H]2CC[C@H]1CC(OC(=O)c1c[nH]c3ccccc13)C2` (some centres undefined), the Potency entry in assay [1] and in assay [2] was “inactive” in each case.

For the compound `CC1(C)S[C@@H]2[C@H](N=CN3CCCCCC3)C(=O)N2[C@H]1C(=O)O`, in assay [1], the Potency entry was “inactive”. Also, the activity change, negative = inhibition in assay [2] came to 0.13%.

As for `O=C(OCC(COC(=O)c1cccnc1)(COC(=O)c1cccnc1)COC(=O)c1cccnc1)c1cccnc1`, in assay [1], the Potency entry is “inactive”. Moreover, the activity change, negative = inhibition in assay [2] is -26.9%.

With `CCN(CC)CCOc1ccc(Cc2ccccc2)cc1`, in assay [1], the Potency result is “inactive”. Further, the Potency in assay [2] was 25.1 µM (active).

`Cc1cccc(C)c1NC(=O)C(C)N` (centres undefined): in assay [1], the Potency entry was “inactive”. Besides, the activity change, negative = inhibition in assay [2] amounted to 4.4%.

On to `NS(=O)(=O)c1cc2c(cc1Cl)CN(C1CCCCC1)C2=O`, for which the Potency entry in assay [1] and in assay [2] was “inactive” in each case.

Consider `CCOCCn1c(N2CCCN(C)CC2)nc2ccccc21`, for which, in assay [1], the Potency entry was “inactive”. Also, the activity change, negative = inhibition in assay [2] was -36.1%.

Turning to `CCCCNc1ccc(C(=O)OCCN(C)C)cc1`, the Potency entry in assay [1] and in assay [2] was “inactive” each time.

Regarding `CCC(=O)O[C@]1(C(=O)COC)[C@@H](C)C[C@H]2[C@@H]3CCC4=CC(=O)C=C[C@]4(C)C3(F)[C@@H](O)C[C@@]21C` (some centres undefined), the Potency entry in assay [1] and in assay [2] was “inactive” throughout.

Consider `CC(=O)OCC(=O)NCCCOc1cccc(CN2CCCCC2)c1`, for which the Potency entry in assay [1] and in assay [2] was “inactive” throughout.

Turning to `N=C(N)c1ccc(OCCCOc2ccc(C(=N)N)cc2)cc1`, the Potency entry in assay [1] was “inactive”. Moreover, in assay [2], the activity change, negative = inhibition is -8.76%.

Turning to `C[N+]1(C)CCC(=C(c2ccccc2)c2ccccc2)CC1`, the Potency entry in assay [1] was “inactive”. The activity change, negative = inhibition in assay [2] was -5.21%.

Turning to `O=C(O)CNC(=O)c1ccccc1I`, the Potency entry in assay [1] was “inactive”. Also, the activity change, negative = inhibition in assay [2] is -21.9%.
